Source: PubChem
Shiga toxin inh: inhibitors of Shiga toxin in Vero cells; Vero cells, Shiga toxin protein synthesis inhibition reporter; inhibition, % at 38.7 µM; 290,000 tested, 9.2% active; in the data active = inhibition mostly above about 28%, no sharp cut-off; inactive = mostly below about 43%; also: 0% is about no effect
Pf growth 48h: inhibits P. falciparum growth in the first generation, 48 h; P. falciparum luciferase growth in erythrocytes, 48 h; Potency, µM (highest dose often 28.7 µM), without a hit: at the highest dose activity change, negative = inhibition, most hits filed as inhibitors; 310,000 tested, 5.9% active; AID 504832; also: potency is read from the fitted curve at half-maximal effect; % is scaled to controls: 0 for no effect and ±100 for the full control effect
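A one-generation exposure of luciferase-tagged malaria parasites in RPMI 1640/Albumax erythrocyte culture, 37 C and 5% CO2. Inhibition is inferred from decreased luminescence after adding detection reagent.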
Pf growth 96h: P. falciparum growth inhibition at 96 hour, primary screen for plastid delayed-death inhibitors; 320,000 tested, 6.9% active; Potency, µM (series often up to 28.7 µM), without a hit: at the top dose activity change, negative = inhibition, most hits filed as inhibitors; P. falciparum luciferase reporter growth, 96 h; also: potency is read from the fitted curve at half-maximal effect; % is scaled to controls: 0 for no effect and ±100 for the full control effect
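Erythrocytes infected with luciferase-expressing P. falciparum were dispensed at 2% hematocrit and 0.05% parasitemia (final), then incubated with compounds 96 hours at 37 C in 5% CO2. Luminescence after detection reagent addition reported growth.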
CHX counter: affects cycloheximide protein synthesis inhibition readout, counter-screen. cell reporter, cycloheximide protein synthesis inhibition counterscreen. 300,000 tested, 12% active. max response, %; in the data active = max response mostly above about 13%, no sharp cut-off; inactive = mostly below about 14%; also: read at 38.3 µM for the half of the compounds with a filed dose; 0% is about no effect
Numbers without * were called inactive; ? = inconclusive; · = no result given; + = active, no number; [ ] = remark or other dose. An excerpt weighted towards active compounds, which were near 21% of everything screened. Unless noted, calls follow the shape of the dose curve; as a rule, active = well fitted inhibition curve with a large enough effect; inconclusive = small, poorly fitted or top-dose-only effect, or another doubt; inactive = no such curve, though single readings can be large or run the other way.

SMILES | Shiga toxin inh | Pf growth 48h | Pf growth 96h | CHX counter
CC(C)Oc1ccc(C(=O)Nc2ccc(N3CCCC3)cc2)cc1 | 27* | 13µM* | 9.3µM* | 20*
Cc1ccc(NC(=O)CC(C(=O)O)c2ccccc2)cc1 (stereo not given) | -3 | 1% | 26% | -1
Nc1c(C(=O)Nc2ccc(Cl)cc2)oc2ccccc12 | 175* | · | 300% | 55*
Cc1cc(C(=O)COc2ccc([N+](=O)[O-])cc2)c(C)n1C1CC1 | 36* | -30% | ? | 16*
COc1ccc(C(=O)C(CN2CCCC2)c2ccccc2)cc1 (stereo not given) | 9 | 13µM* | 4% | 25*
CCOC(=O)C1=C(CSc2nc(-c3ccncc3)ccc2C#N)OC(N)=C(C#N)C1c1ccc(OC)cc1 (stereo not given) | -14 | · | ? | -3
COc1ccc(OCc2ccc(C(=O)N3CCOCC3)cc2)cc1 | 56* | 8% | -26% | 28*
O=c1oc(-c2cccs2)nc2sc3c(c12)CCC3 | -17 | 8% | 29% | -2
O=C(COC(=O)c1c(Cl)cccc1Cl)Nc1ccccc1Br | 18 | ? | ? | 26*
Cc1ccc2c(c1)c1c(n2CC(O)CN2CCCCCC2)CCCC1 (stereo not given) | -2 | 8.3µM* | 20% | -2
NNc1ccc(Cl)nn1 | 24 | -18% | ? | 22*
CN1/C(=C\C=Nc2cc(S(=O)(=O)N3CCOCC3)ccc2N2CCOCC2)C(C)(C)c2ccccc21 | -12 | -25% | 8.3µM* | -7
CCN(CC)c1ccc(/C=N/NC(=O)c2ccoc2C)c(O)c1 | 93* | 1.3µM* | ? | 27*
CC1CCC(NC(=O)CN2C(=O)NC3(CCCCC3C)C2=O)CC1 (stereo not given) | · | ? | 8% | ·
O=C(Nc1ccccc1)c1ccc(OC(=O)c2cc3ccccc3o2)cc1 | -2 | · | 28% | -2
COc1cccc(/C=C/C(=O)N2CCN(S(=O)(=O)c3ccccc3)CC2)c1OC | -5 | 159% | ? | -3
CC(=O)NC(=S)Nc1ccc(-c2nc3ccc(C)cc3s2)cc1 | 80* | 112% | 225% | 27*
Cc1ccccc1C1=NC(C(F)(F)F)(C(F)(F)F)c2c(n(C)c(=O)n(C)c2=O)N1 | 109* | ? | ? | 61*
Cn1c(=NC(=O)C(C)(C)C)sc2cccc(F)c21 | 58* | 11% | 7% | 13
Cc1ccc2nc(-c3cccc(S(=O)(=O)N4CC(C)OC(C)C4)c3)cn2c1 (stereo not given) | 18 | ? | -12% | 17*
CCOc1ccc(NC(=O)CN2C(=O)C(C)SC(C)C2=O)cc1 (stereo not given) | 54 | -14% | 60% | 25*
Cc1cccc2c(=O)c(C(=O)NCc3ccc(F)cc3)c[nH]c12 | · | ? | 3% | -4
CCCCn1nc(CC(=O)O)c2ccccc2c1=O | -14 | -3% | 10µM* | -7
COC(=O)C1=C[C@@H](C(=O)OC)C2C3=C(C(=O)[C@]2(CC(C)C)NC(=O)c2ccccc2)[C@H](C)n2c(=O)n(C)c(=O)n2[C@@H]3C1 (stereo not given in full) | -4 | · | · | -4
O=C(N/N=C/C=C/c1ccccc1)c1ccccn1 | 68* | 83% | -20% | 55*
SMILES | Shiga toxin inh | Pf growth 48h | Pf growth 96h | CHX counter
O=C(NCCSCc1ccco1)Nc1ccc(Cl)cc1 | 101* | 67% | · | 29*
CC1Cc2ccccc2N1CC(=O)Nc1ccc2c(c1)OCCCO2 (stereo not given) | · | ? | 12µM* | ·
COc1ccc(CCNC(=O)CN(C)S(=O)(=O)c2ccc(Br)s2)cc1OC | -22 | -5% | 1.9µM* | 12
Cc1noc(/C=C/c2ccccc2F)c1S(=O)(=O)N1CCC(C(=O)N2CCN(C)CC2)CC1 | -3 | -1% | -20% | -2
Cc1cccc(CSc2nnc3c(n2)[nH]c2ccccc23)c1 | 7 | 1.5µM* | 1.9µM* | 2
Cc1c(NC(=O)COC(=O)CCc2c[nH]c3ccccc23)c(=O)n(-c2ccccc2)n1C | 1 | 9% | -8% | -2
CC(C)c1ccc(OCCCN2CCCC2)cc1 | -2 | -20%[0.00184 µM] | -5% | -2
CCOC(=O)c1nnsc1Nc1ccc(C)c(C)c1 | 59* | 4% | 0% | 43*
COc1ccc(C(=O)c2cnc3ccccc3c2-c2ccccc2)cc1 | -27 | ? | ? | -5
CCn1c(C)cc(/C=C2\NC(=O)N(CC(=O)Nc3cccc(C)c3)C2=O)c1C | -11 | ? | ? | 1
Cn1c(N2C(=O)CC(Cc3ccccc3)C2=O)nc2ccccc21 (stereo not given) | 19 | 11% | 1.7µM* | -2
O=C(CSc1nnc(NC(=O)c2ccco2)s1)Nc1ccc(F)cc1F | -8 | 0% | 3% | -5
COc1ccc(C2CC(=O)c3cnc(NC(=O)c4cccc(OC)c4)nc3C2)cc1 (stereo not given) | 6 | ? | ? | -2
O=[N+]([O-])c1ccc(N2CCN(CC3CCCCC3)CC2)cc1 | · | 21% | -7% | -4
COc1ccc(OC)c(/C=C2\Oc3cc(OCC(=O)N4CCC(C(=O)O)CC4)ccc3C2=O)c1 | -8 | -7% | -12% | -1
Cc1cc(C)cc(-n2c(C)cc(/C=N/NC(=O)c3ccncc3)c2C)c1 | 18 | ? | ? | 7
Brc1ccc(CNc2ccc3ncccc3c2)cc1 | 42* | 136% | 0% | 30*
CC(C)OC(=O)CSc1nnc(-c2cnccn2)n1Cc1ccco1 | 40 | -9% | · | 10
COc1ccccc1-n1c(SCC(=O)N2CCCCC2)nc2cccnc21 | 18 | -28% | ? | -3
COCCNC(=O)c1cccc(OC2CCN(Cc3ccc(Cl)c(F)c3)CC2)c1 | -3 | ? | ? | -3
COc1cc(/C=C(/C#N)c2nc3ccccc3[nH]2)ccc1Oc1ncccc1[N+](=O)[O-] | 24 | 15µM* | ? | 13*
Cn1cc(Cl)c(C(=O)OCC(=O)Nc2ccc(S(N)(=O)=O)cc2)n1 | -8 | 1% | ? | -6
N/C(Cc1ccc(Cl)cc1Cl)=N\OC(=O)c1cccs1 | 52* | 47% | 2% | 11
c1ccc(CN2CCC3(CC2)Nc2ccccc2S3)cc1 | 24 | 5% | 23% | 11
Cc1cc(C)cc(N2C(N)=NC(N)=NC2c2cccc(Cl)c2)c1 (stereo not given) | -4 | 1.2µM* | 5% | -1
O=C(Nc1ccc(N2CCN(C(=O)c3ccco3)CC2)c(Cl)c1)c1cc2ccccc2o1 | 52 | 2.9µM* | -2% | 23*
O=C(NNC(=O)c1cccnc1Cl)c1ccc(F)cc1 | -3 | 12% | 24% | 3
O=C(NCc1ccc(F)cc1)C(=O)c1cn(CC(=O)N2CCCC2)c2ccccc12 | 18 | ? | ? | 7
